We go through 33 molecules from the supplement of paper PMC7695840.

For test [1], the system named is Staphylococcus aureus MW2 delta-mecA (mecA-). Kind of test: normalized GFP fluorescence (growth of mecA- strain) (fraction of control range); higher = more growth of mecA- strain. As to conditions: compound concentration: 150 uM; cefoxitin: subinhibitory; fluorescent label: GFP. In outline:
(§1)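 A 1:1 mix of pre-induced S. aureus MW2 cells, DsRed-labeled with the gene and GFP-labeled without it, was grown in LB with a daily-set subinhibitory antibiotic dose on 150 μM compound (1.5% DMSO) in 1536-well plates, single replicate. Growth lasted 20 h at 37 °C, 90% humidity, without shaking, and DsRed (540/590) and GFP (485/520) were then read. Channels were scaled per plate to single-strain control medians, and plates with high untreated ratios and rows with DsRed/GFP >10 were removed.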

For test [2], the system named is Staphylococcus aureus MW2 (mecA+). The test is described as follows: normalized DsRed fluorescence (growth of mecA+ strain) (fraction of control range); higher = more growth of mecA+ strain. As to conditions: compound concentration: 150 uM; cefoxitin: subinhibitory; fluorescent label: DsRed. The method, boiled down:
as §1

Structures can show the parent of a compound that is named as a salt.

In the case of `COc1cc2nccc(Oc3ccc(NC(=O)C4(C(=O)Nc5ccc(F)cc5)CC4)cc3)c2cc1OC` [Cabozantinib malate], the “normalized GFP fluorescence” value in test [1] came to 0.367. Moreover, in test [2], the “normalized DsRed fluorescence” value is 0.686.

On to `CCCCCCc1ccc(O)cc1O`, for which the “normalized GFP fluorescence” value in test [1] came out at 0.0569. Besides, the “normalized DsRed fluorescence” value in test [2] is 1.59.

For the molecule `CC(C(=O)O)c1ccc(C(=O)c2cccs2)cc1` (stereo unspecified), the “normalized GFP fluorescence” value in test [1] turned out to be 0.344. Besides, in test [2], the “normalized DsRed fluorescence” value was determined as 0.423.

Turning to `O=C(Nc1cccc2c(=O)cc(-c3nnn[nH]3)oc12)c1ccc(OCCCCc2ccccc2)cc1` [Pranlukast], the “normalized GFP fluorescence” value in test [1] was 0.0957. Also, the “normalized DsRed fluorescence” value in test [2] stood at 0.714.

With `O=C(Nc1c(Cl)cncc1Cl)c1ccc(OC(F)F)c(OCC2CC2)c1` [Roflumilast (Daxas)], the “normalized GFP fluorescence” value in test [1] came to 0.368. Moreover, the “normalized DsRed fluorescence” value in test [2] was found to be 0.773.

In the case of `NC(=O)N/N=C/c1ccc([N+](=O)[O-])o1` [Nitrofurazone (Nitrofural)], in test [1], the “normalized GFP fluorescence” value turned out to be 0.0137. The “normalized DsRed fluorescence” value in test [2] amounted to 0.0574.

Take `C=C1[C@H](CO)[C@@H](O)C[C@@H]1n1cnc2c(=O)[nH]c(N)nc21` [Entecavir hydrate]: in test [1], the “normalized GFP fluorescence” value was 0.319. Also, in test [2], the “normalized DsRed fluorescence” value stood at 0.447.

On to `COc1cc(OC)c(C(=O)CCCN2CCCC2)c(OC)c1` [Buflomedil HCl], for which, in test [1], the “normalized GFP fluorescence” value stood at 0.4. Moreover, the “normalized DsRed fluorescence” value in test [2] was 0.499.

Take `CC(C)NCC(O)COc1ccc(CCOCC2CC2)cc1` (stereo unspecified) [Betaxolol hydrochloride (Betoptic)]: the “normalized GFP fluorescence” value in test [1] is 0.372. In addition, the “normalized DsRed fluorescence” value in test [2] was 0.674.

Regarding `NC[C@H](O)c1ccc(O)c(O)c1`, the “normalized GFP fluorescence” value in test [1] turned out to be 0.502. In addition, the “normalized DsRed fluorescence” value in test [2] stood at 1.06.

For the molecule `Clc1ccc(C(Cn2ccnc2)OCc2ccc(Sc3ccccc3)cc2)c(Cl)c1` (stereo unspecified) [Fenticonazole nitrate], the “normalized GFP fluorescence” value in test [1] is -0.002. The “normalized DsRed fluorescence” value in test [2] was found to be 0.0182.

With `Cc1ccc(C)c(OCCCC(C)(C)C(=O)O)c1`, the “normalized GFP fluorescence” value in test [1] worked out at 0.121. For the same molecule, the “normalized DsRed fluorescence” value in test [2] was 1.54.

Take `O=C(O)C1(C(=O)O)CCC1.[NH2-].[NH2-].[Pt+2]`: in test [1], the “normalized GFP fluorescence” value is 0.26. Also, the “normalized DsRed fluorescence” value in test [2] was 0.886.

As for `CN(C)CCCN1c2ccccc2CCc2ccccc21`, the “normalized GFP fluorescence” value in test [1] was 0.0133. Also, in test [2], the “normalized DsRed fluorescence” value was determined as 1.83.

For `CC(=O)N(O)CCCCCNC(=O)CCC(=O)N(O)CCCCCNC(=O)CCC(=O)N(O)CCCCCN`, the “normalized GFP fluorescence” value in test [1] worked out at 0.272. Also, the “normalized DsRed fluorescence” value in test [2] was found to be 1.26.

`Cc1[nH+]cc(COP(=O)([O-])[O-])c(CN(CCN(CC(=O)[O-])Cc2c(COP(=O)([O-])O)c[nH+]c(C)c2O)CC(=O)[O-])c1O.[Mn].[Na+].[Na+].[Na+]`: the “normalized GFP fluorescence” value in test [1] stood at 0.415. Also, the “normalized DsRed fluorescence” value in test [2] is 0.481.

In the case of `C=CC[C@@H]1/C=C(\C)C[C@H](C)C[C@H](OC)[C@H]2O[C@@](O)(C(=O)C(=O)N3CCCC[C@H]3C(=O)O[C@H](/C(C)=C/[C@@H]3CC[C@@H](O)[C@H](OC)C3)[C@H](C)[C@@H](O)CC1=O)[C@H](C)C[C@@H]2OC` [FK-506 (Tacrolimus)], the “normalized GFP fluorescence” value in test [1] came to 0.0621. Further, the “normalized DsRed fluorescence” value in test [2] worked out at 1.04.

For the molecule `CC(Oc1c(Cl)cccc1Cl)C1=NCCN1` (stereo unspecified), the “normalized GFP fluorescence” value in test [1] amounted to 0.693. For the same molecule, the “normalized DsRed fluorescence” value in test [2] stood at 0.569.

As to `O=C(O)c1ccccc1C(=O)Nc1ccc(S(=O)(=O)Nc2nccs2)cc1`, the “normalized GFP fluorescence” value in test [1] was 0.538. Besides, in test [2], the “normalized DsRed fluorescence” value turned out to be 0.763.

Consider `CN1CC(=O)N2[C@H](c3ccc4c(c3)OCO4)c3[nH]c4ccccc4c3C[C@@H]2C1=O`, for which the “normalized GFP fluorescence” value in test [1] came to 0.112. Further, the “normalized DsRed fluorescence” value in test [2] came out at 0.636.

Consider `C[C@]12CCC(=O)C=C1C=C[C@@H]1[C@@H]2CC[C@@]2(C)[C@H]1CC[C@@]21CCC(=O)O1`, for which, in test [1], the “normalized GFP fluorescence” value is 0.191. The “normalized DsRed fluorescence” value in test [2] is 0.593.

Turning to `NS(=O)(=O)c1cc2c(cc1C(F)(F)F)NCNS2(=O)=O`, the “normalized GFP fluorescence” value in test [1] is 0.22. In addition, the “normalized DsRed fluorescence” value in test [2] was found to be 0.753.

Regarding `C[N+](C)(C)CCO.[Cl-]`, the “normalized GFP fluorescence” value in test [1] was determined as 0.657. For the same molecule, the “normalized DsRed fluorescence” value in test [2] was 0.615.

As to `O=C(O)CCCCCCCC(=O)O`, in test [1], the “normalized GFP fluorescence” value came to 0.422. Also, the “normalized DsRed fluorescence” value in test [2] is 0.443.

As to `O=C(O)c1cccnc1` [Niacin (Nicotinic acid)], the “normalized GFP fluorescence” value in test [1] is 0.536. Besides, the “normalized DsRed fluorescence” value in test [2] amounted to 0.614.

With `NCCc1ccc(O)c(O)c1`, the “normalized GFP fluorescence” value in test [1] was determined as 0.483. Also, in test [2], the “normalized DsRed fluorescence” value turned out to be 0.728.

For the molecule `Cc1nc2n(c(=O)c1CCN1CCC(c3noc4cc(F)ccc34)CC1)CCCC2`, the “normalized GFP fluorescence” value in test [1] amounted to 0.481. Besides, the “normalized DsRed fluorescence” value in test [2] amounted to 0.492.

For `CC(C)[N+]1(C)[C@@H]2CC[C@H]1C[C@@H](OC(=O)C(CO)c1ccccc1)C2` (stereo partly specified), in test [1], the “normalized GFP fluorescence” value was 0.206. Also, the “normalized DsRed fluorescence” value in test [2] was 0.856.

Take `CC(C)[C@H]1CC[C@H](C(=O)N[C@H](Cc2ccccc2)C(=O)O)CC1`: in test [1], the “normalized GFP fluorescence” value was 3.92e-05. Also, in test [2], the “normalized DsRed fluorescence” value was 0.513.

On to `CCCc1cc(C(N)=S)ccn1` [Protionamide (Prothionamide)], for which the “normalized GFP fluorescence” value in test [1] was 0.749. For the same molecule, the “normalized DsRed fluorescence” value in test [2] worked out at 0.698.

`O=C1N=C(O)NC1(c1ccccc1)c1ccccc1`: the “normalized GFP fluorescence” value in test [1] came out at 0.309. Also, the “normalized DsRed fluorescence” value in test [2] was 1.06.

Take `Cc1c(OCC(F)(F)F)ccnc1C[S+]([O-])c1nc2ccccc2[nH]1` (stereo unspecified) [Lansoprazole]: in test [1], the “normalized GFP fluorescence” value was 0.122. Further, the “normalized DsRed fluorescence” value in test [2] came out at 0.553.

`Cc1cc(-c2ccccc2)nnc1NCCN1CCOCC1`: in test [1], the “normalized GFP fluorescence” value was determined as 0.44. Besides, the “normalized DsRed fluorescence” value in test [2] worked out at 0.611.
